We go through 14 compounds from PubChem BioAssay (NCATS).

Results filed as inconclusive are left out. The source made the active and inactive calls. Unless noted, calls follow the shape of the dose curve; as a rule, active = well fitted curve in the direction sought with a large enough effect; inconclusive = small, poorly fitted or top-dose-only effect, or another doubt; inactive = no such curve, though single readings can be large; an effect the other way counts as inactive or inconclusive.

Experiment [1] can be described thus: Quantitative High-Throughput drug screen in 47 multiple myeloma cell lines against the NCATS MIPE library collection: KMS28BM_JCRB cell viability assay (AID 1919874). Also: potency is read from the fitted curve at half-maximal effect; nearly all actives have a fitted effect of over 35% in size. A digest of the protocol: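 500 cells/well per myeloma line exposed to pinned MIPE 4.0 compounds for 48 h at 37 °C, 5% CO2. Viability read as ATP by CellTiter-Glo luminescence, normalised to DMSO-only (100%) and media-only (0%) wells.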

Experiment [2] in a line: qHTS for identification of novel therapeutic agents for treatment of microphthalmiaassociated transcription factor (MiT) renal cell carcinoma (RCC) (AID 1963991; calls by dose curve; also: potency is read from the fitted curve at half-maximal effect). The conditions noted are these: CellTiter-Glo, 48 h; for Potency: active = Z-AUC below -0.8 in all three lines; for z-score: stronger effect = lower value. A digest of the protocol: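 Viability of three TFE3-fusion renal carcinoma lines measured by CellTiter-Glo after 48 h treatment with each of 1912 compounds at 11 concentrations. Responses scaled between DMSO (100%) and empty wells (0%) before curve fitting.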

Experiment [3] in a line: qHTS drug screen for cell cycle checkpoint inhibitors in PARPi-resistant BRCA-mutant ovarian cancer cell lines. (AID 1963452; calls by dose curve; also: potency is read from the fitted curve at half-maximal effect). The settings on record: PEO1/OlaR viability, CellTiter-Glo luminescence, 96 h; for Z-AUC: stronger effect = lower value. A digest of the protocol:
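PEO1, PEO4 and PEO1/OlaR ovarian cancer cells, 600 per well, exposed 96 h at 37C to a dilution series. Viability read by CellTiter-Glo luminescence, normalized to DMSO and empty wells; activity summarized as Z-AUC.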
In general terms: Quantitative high-throughput screening tests each substance at several concentrations.

The target in experiment [4] is Cytochrome P450 2D6 (Homo sapiens) (UniProt P10635). The experiment is described as follows: qHTS for inhibitors of CYP2D6 against the NCATS DSHEA and TCM libraries (AID 1919972). Also: % is scaled to controls: 0 for no effect and ±100 for the full control effect. A digest of the protocol: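 Luminescent P450-Glo read-out of CYP2D6 turnover of a luciferin substrate after NADPH-driven reaction of 30-45 min at room temperature. Compounds were first preincubated 15 min with enzyme at titrated concentrations; quinidine was the intraplate control.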
Cytochrome P450 2D6 (Homo sapiens), sequence (P10635 whole entry, looked up): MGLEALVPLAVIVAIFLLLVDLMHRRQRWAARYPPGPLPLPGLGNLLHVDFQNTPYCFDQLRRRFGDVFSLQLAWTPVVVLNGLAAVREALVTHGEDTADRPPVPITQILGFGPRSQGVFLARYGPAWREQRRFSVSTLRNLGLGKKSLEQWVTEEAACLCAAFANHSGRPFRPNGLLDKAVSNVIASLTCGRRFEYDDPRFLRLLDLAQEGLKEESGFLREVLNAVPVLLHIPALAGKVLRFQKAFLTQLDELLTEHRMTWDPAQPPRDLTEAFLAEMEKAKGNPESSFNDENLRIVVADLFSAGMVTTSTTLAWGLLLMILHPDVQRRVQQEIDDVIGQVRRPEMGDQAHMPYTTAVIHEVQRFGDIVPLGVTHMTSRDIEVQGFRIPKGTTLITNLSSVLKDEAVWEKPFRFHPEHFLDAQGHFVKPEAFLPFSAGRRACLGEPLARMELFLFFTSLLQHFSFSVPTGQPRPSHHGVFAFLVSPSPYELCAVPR

Experiment [5] in a line: KB-3-1 P-gp reporter qHTS against the NCATS DSHEA and TCM libraries (AID 1919975). Also: 0% is about no effect. A digest of the protocol:
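Cell viability by CellTiter-Glo luminescence following ~72 h compound exposure (concentration-response). Uses parental, non-P-gp-overexpressing KB-3-1 line, 500 cells/well in DMEM/10% FBS, attached ~4 h before dosing.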

Experiment [6] deals with Cytochrome P450 1A2 (Homo sapiens) (UniProt P05177). Put plainly: qHTS for inhibitors of CYPIA2 against the NCATS DSHEA and TCM libraries (AID 1919976). Also: potency is read from the fitted curve at half-maximal effect. A digest of the protocol:
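CYP1A2 + luciferin substrate, 100 mM KPO4-type buffer; cmpd 15 min RT; 1x NADPH regen, 30-45 min RT dark; detection reagent 30 min RT; luminescence. Minus-enzyme wells as background; furafylline intraplate control.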

A short description of experiment [7]: qHTS Counterscreen for compound interference against the NCATS DSHEA and TCM libraries (AID 1919978).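 Also: compounds preincubated with 1 µM D-luciferin or buffer before detection reagent; % of control where 0% means no effect.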 The conditions noted are these: firefly luciferase detection reagent interference, luminescence. A digest of the protocol: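 With 1 uM D-luciferin or phosphate buffer only, compounds at final 19.5 nM–39.8 uM were incubated for 15 min at room temperature. Luciferase detection reagent was then added, and luminescence was measured after a further 30 min at room temperature.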

Experiment [8] can be described thus: Dual reporter qHTS for agonist of Pregnane X Receptor (hPXR) against the NCATS DSHEA and TCM libraries: Fluorescence readout (AID 1920058). Also: 0% is about no effect. A digest of the protocol:
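HepG2 hPXR-Luc, 2000 cells/well, 5 h attach; cpds ~24 h, 37 °C/5% CO2; CellTiter-Fluor 1 h; fluor. Ex/Em 405/540 nm = viability.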

The target in experiment [9] is Nuclear receptor subfamily 1 group I member 2 (Homo sapiens) (UniProt O75469). Put plainly: Dual reporter qHTS for agonist of Pregnane X Receptor (hPXR) against the NCATS DSHEA and TCM libraries: Luminescence readout (AID 1920059). Also: 0% is about no effect. A digest of the protocol:
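hPXR-Luc HepG2 cells, 2000/well in 5% charcoal-stripped FBS medium, attached 5 h, then exposed 24 h at 37C to compounds. Viability by CellTiter-Fluor, then luciferase luminescence with ONE-Glo.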

Experiment [10] shares this target. Put plainly: Dual reporter qHTS for antagonist of Pregnane X Receptor (hPXR) against the NCATS DSHEA and TCM libraries: Luminescence Readout (AID 1920060). Also: 0% is about no effect. A digest of the protocol: (§1)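 Rifampicin-stimulated (2 uM final) hPXR-luciferase HepG2 cells were treated for 24 h with DSNP/TCM substances. Viability came from CellTiter-Fluor fluorescence, reporter activity from ONE-Glo luminescence.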

Experiment [11] is described as follows: Dual reporter qHTS for antagonist of Pregnane X Receptor (hPXR) against the NCATS DSHEA and TCM libraries: Fluorescence Readout (AID 1920061). Also: 0% is about no effect. A digest of the protocol: as §1
The nature of experiment [12]: qHTS profiling for inhibitors of Plasmodium falciparum proliferation (AID 504749). Also: potency is read from the fitted curve at half-maximal effect; nearly all actives have a fitted effect of over 60% in size. The conditions noted are these: P. falciparum in erythrocytes, SYBR Green DNA, 72 h. A digest of the protocol:
(§2)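 P. falciparum-infected erythrocytes (0.3% parasitemia, 2.5% hematocrit) incubated with compound 72 h at 37 C, 5% CO2. Parasite DNA detected by SYBR Green after lysis, overnight at room temperature; normalised to 0.29 uM artemisinin and DMSO.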

In a further experiment the test system is 3D7. Described as above. The conditions noted are these: P. falciparum in erythrocytes, SYBR Green DNA, 72 h; series mostly up to 28.7 µM. A digest of the protocol:
as §2

In the next experiment the test system is AA1029. The description is as above. The settings on record: P. falciparum in erythrocytes, SYBR Green DNA, 72 h; series mostly up to 28.7 µM. A digest of the protocol: as §2
The test system of another experiment is AS120. The description is as above. The settings on record: P. falciparum in erythrocytes, SYBR Green DNA, 72 h; series mostly up to 28.7 µM. A digest of the protocol:
as §2

The next experiment concerns ATS189. Described as above. The settings on record: P. falciparum in erythrocytes, SYBR Green DNA, 72 h; series mostly up to 28.7 µM. A digest of the protocol:
as §2

[13] abbreviates: TFE3-RCC UOK109 viability, measured here: UOK109 Z-AUC.
Where [14] appears, read: TFE3-RCC viability, measured here: UOK124 Z-AUC.
Where [15] appears, read: TFE3-RCC viability, measured here: UOK145 Z-AUC.
[16] abbreviates: measured here: PEO1 parental Z-AUC.

Nuclear receptor subfamily 1 group I member 2 (Homo sapiens), sequence (O75469 whole entry, looked up): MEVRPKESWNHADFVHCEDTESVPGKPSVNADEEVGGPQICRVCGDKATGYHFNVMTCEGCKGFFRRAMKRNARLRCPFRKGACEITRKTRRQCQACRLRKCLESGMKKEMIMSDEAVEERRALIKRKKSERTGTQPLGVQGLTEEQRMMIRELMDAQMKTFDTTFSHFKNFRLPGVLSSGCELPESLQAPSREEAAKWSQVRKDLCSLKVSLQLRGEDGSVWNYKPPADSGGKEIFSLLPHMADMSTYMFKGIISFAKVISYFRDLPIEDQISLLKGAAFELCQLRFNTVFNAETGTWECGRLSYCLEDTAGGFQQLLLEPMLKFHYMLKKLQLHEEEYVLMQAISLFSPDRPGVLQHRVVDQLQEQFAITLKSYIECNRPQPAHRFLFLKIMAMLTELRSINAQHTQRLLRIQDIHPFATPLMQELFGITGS
Cytochrome P450 1A2 (Homo sapiens), sequence (P05177 whole entry, looked up): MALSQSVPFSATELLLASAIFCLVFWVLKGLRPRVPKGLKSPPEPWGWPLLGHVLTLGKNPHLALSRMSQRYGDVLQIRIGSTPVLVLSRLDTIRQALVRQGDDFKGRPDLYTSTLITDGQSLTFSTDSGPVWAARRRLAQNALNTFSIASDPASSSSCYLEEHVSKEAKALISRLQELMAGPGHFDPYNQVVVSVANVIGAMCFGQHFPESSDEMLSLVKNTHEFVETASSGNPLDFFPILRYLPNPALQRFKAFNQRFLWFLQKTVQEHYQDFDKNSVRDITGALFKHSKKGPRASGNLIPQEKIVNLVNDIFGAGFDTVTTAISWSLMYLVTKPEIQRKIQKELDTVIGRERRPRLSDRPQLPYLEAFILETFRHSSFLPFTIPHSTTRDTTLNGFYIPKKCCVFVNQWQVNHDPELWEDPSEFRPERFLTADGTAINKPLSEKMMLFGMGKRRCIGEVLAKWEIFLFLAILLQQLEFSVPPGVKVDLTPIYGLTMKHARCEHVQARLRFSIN

On to `O=C(C=Cc1ccc(CN(CCO)CCc2c[nH]c3ccccc23)cc1)NO`, for which the Potency was 52.6 nM (active) in experiment [1] and 590 nM (active) in experiment [2] (TFE3-RCC UOK109 viability). Moreover, the figures for the z-score in experiment [2] (setting [13]), in [2] (setting [14]) and in experiment [2] (setting [15]) were -1.47, -3.24 and -1.37, respectively.

On to `COc1ccc(S(=O)(=O)Nc2cc(-c3c(O)ccc4ccccc34)c(O)c3ccccc23)cc1`, for which the Z-AUC in experiment [3] is 0.502 (inactive); in experiment [3] (setting [16]), 0.417; in experiment [3] (measured here: PEO4 Z-AUC), 0.118.

For the compound `CC(C)n1cnc2c(NCCc3ccc(O)cc3)nc(-c3csc4ccccc34)nc21`, the Z-AUC in experiment [3] is 0.419 (inactive); in experiment [3] (setting [16]), 0.415; in experiment [3] (measured here: PEO4 Z-AUC), 0.466.

With `O=c1c(O)c(-c2ccc(O)c(O)c2)oc2cc(O)ccc12`, the Z-AUC was 0.12 (inactive) in experiment [3], -0.105 in [3] (setting [16]) and 0.0271 in experiment [3] (measured here: PEO4 Z-AUC).

In the case of `COc1ccc(C[C@@H](C)[C@@H](C)Cc2ccc(OC)c(OC)c2)cc1OC`, the Z-AUC in experiment [3] was 0.193 (inactive); in experiment [3] (setting [16]), -0.135; in [3] (measured here: PEO4 Z-AUC) it was 0.0624.

As to `O=C1CSC(=O)N1C(CCc1ccncc1)COc1ccc(-c2cccc([N+](=O)[O-])c2)cc1` (configuration not stated), the Z-AUC in experiment [3] was 0.623 (inactive); in experiment [3] (setting [16]), -0.739; in [3] (measured here: PEO4 Z-AUC) it was 0.104.

On to `C[C@@H](NCc1cc2ccccc2[nH]1)c1cccc2ccccc12`, for which the Z-AUC in [3] is 0.66 (inactive); in experiment [3] (setting [16]), 0.376; in experiment [3] (measured here: PEO4 Z-AUC), 0.0374.

With `CCc1nc(-c2cccc(C)c2)c(-c2ccnc(NC(=O)c3ccccc3)c2)s1`, the values for the Z-AUC in [3], in [3] (setting [16]) and in [3] (measured here: PEO4 Z-AUC) were -0.209 (inactive), 0.57 and 0.812, respectively.

Turning to `Cn1cnc2c(F)c(Nc3ccc(Br)cc3F)c(C(=O)NOCCO)cc21`, the Z-AUC is -0.612 (inactive) in experiment [3], -0.742 in [3] (setting [16]) and -0.428 in [3] (measured here: PEO4 Z-AUC).

Turning to `COc1ccc(C(C)=O)c(O)c1`, the compound was classed as inactive in experiment [4], in experiment [5], in experiment [8], in experiment [9], in experiment [10] and in experiment [11]. For the same compound, the Potency in [6] is 15800 nM (active). For the same compound, the max response in experiment [7] is 3.21% (inactive).

`CC(Oc1ccc(O)cc1)(P(=O)(O)O)P(=O)(O)O`: the Z-AUC in experiment [3] is 0.474 (inactive); in [3] (setting [16]), 0.34; in experiment [3] (measured here: PEO4 Z-AUC) it was 0.383. The z-score in [2] (setting [13]) amounted to 0.171; in experiment [2] (setting [14]), 0.237; in experiment [2] (setting [15]), 0.233.

In the case of `C[C@H](CCC(=O)O)[C@H]1CC[C@H]2[C@@H]3[C@H](O)C[C@@H]4C[C@H](O)CC[C@]4(C)[C@@H]3CC[C@]12C`, the z-score worked out at 0.305 in experiment [2] (setting [13]), 0.277 in experiment [2] (setting [14]) and 0.171 in [2] (setting [15]).

On to `COc1cc([C@@H]2c3cc4c(cc3[C@H](O)[C@H]3COC(=O)[C@@H]23)OCO4)cc(OC)c1OC`, for which the results for the Potency in experiment [3] and in experiment [2] (TFE3-RCC UOK109 viability) were 1230 nM (active) and 83.3 nM (active), respectively. For the same compound, the Z-AUC was -1.51 in experiment [3] (setting [16]) and -1.58 in experiment [3] (measured here: PEO4 Z-AUC). Further, the z-score in experiment [2] (setting [13]) is -1.41; in experiment [2] (setting [14]) it was -1.77; in experiment [2] (setting [15]) it was -1.2.

Turning to `CCC(C(=O)O)C1CCC(C)C(C(C)C(O)C(C)C(=O)C(CC)C2OC3(C=CC(O)[C@@]4(CC[C@](C)(C5CC[C@@](O)(CC)C(C)O5)O4)O3)C(C)CC2C)O1` (some centres not stated), the Potency in experiment [3] was 1380 nM (active); in [12] (parasite line A) it was 1000 nM (active); in experiment [12] (parasite line B), 1120 nM (active); in the experiment on 3D7, 794 nM (active); with AA1029, 891 nM (active); in the experiment on AS120, 631 nM (active). Besides, in the experiment on ATS189, the Potency was 1260 nM (active). For the same compound, the Z-AUC in experiment [3] (setting [16]) is -1.77; in [3] (measured here: PEO4 Z-AUC) it was -1.98.
